Data: the supplement of paper PMC6555819

Assays:
Experiment in all cases: PBM binding z-score (relative to random genomic background probes); higher = stronger binding; sequences stand for … in GC…GCGATTGACAGCGTAGAATGAAGG
[1] = test system: FXR:RXRa (NR concentration 270 nM, RXRa partner concentration 90 nM)
Summary of the method: (§1)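 Probes were double-stranded and carried 34-nt variable regions with direct-repeat seeds, single-nucleotide variants, half-site ablations and random human genomic background sequences, printed on custom Agilent 4×180K protein-binding microarrays. Arrays were incubated 1 h with ligand-free nuclear receptor dimers in PBS pH 7.4, 2% milk, 0.02% Triton X-100, 1 mM DTT, 0.2 mg/mL BSA and 0.4 mg/ml salmon testes DNA. Antibodies against each partner (one per run) detected binding, and scanned fluorescence was regression-normalized. Binding z-scores use the random background probes as reference.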

[2] = test system: LXRa:RXRa (NR concentration 270 nM, RXRa partner concentration 90 nM)
Summary of the method: as §1

[3] = test system: LXRa homodimer (NR concentration 270 nM)
Summary of the method: as §1

[4] = test system: LXRb:RXRa (NR concentration 270 nM, RXRa partner concentration 90 nM)
Summary of the method: as §1

[5] = test system: LXRb homodimer (NR concentration 270 nM)
Summary of the method: as §1

[6] = test system: PPARa:RXRa (NR concentration 270 nM, RXRa partner concentration 90 nM)
Summary of the method: as §1

[7] = test system: PPARg:RXRa (NR concentration 180 nM, RXRa partner concentration 90 nM)
Summary of the method: as §1

[8] = test system: PPARg:RXRa 270nM:90nM, anti-RXR (NR concentration 270 nM, RXRa partner concentration 90 nM)
Summary of the method: as §1

[9] = test system: PPARg:RXRa 30nM:10nM, anti-RXR (NR concentration 30 nM, RXRa partner concentration 10 nM)
Summary of the method: as §1

[10] = test system: PPARg:RXRa 90nM:30nM, anti-RXR (NR concentration 90 nM, RXRa partner concentration 30 nM)
Summary of the method: as §1

[11] = test system: PPARg:RXRa DBDmut IVT, anti-RXR (DBD mutation: RXRa K156A/R161A, NR concentration 270 nM, RXRa partner concentration 90 nM)
Summary of the method: as §1

[12] = test system: PPARg:RXRa IVT, anti-PPARg (NR concentration 270 nM, RXRa partner concentration 90 nM)
Summary of the method: as §1

[13] = test system: PPARg DBDmut:RXRa IVT, anti-PPARg (DBD mutation: PPARg1 K132A/R137A, NR concentration 270 nM, RXRa partner concentration 90 nM)
Summary of the method: as §1

[14] = test system: PPARg DBDmut IVT, anti-PPARg (DBD mutation: PPARg1 K132A/R137A, NR concentration 270 nM)
Summary of the method: as §1

[15] = test system: PPARg homodimer (NR concentration 180 nM)
Summary of the method: as §1

[16] = test system: PXR:RXRa (NR concentration 270 nM, RXRa partner concentration 90 nM)
Summary of the method: as §1

[17] = test system: PXR homodimer (NR concentration 270 nM)
Summary of the method: as §1

[18] = test system: RARa:RXR (NR concentration 270 nM, RXRa partner concentration 90 nM)
Summary of the method: as §1

[19] = test system: RARa homodimer (NR concentration 270 nM)
Summary of the method: as §1

[20] = test system: RARb:RXRa (NR concentration 270 nM, RXRa partner concentration 90 nM)
Summary of the method: as §1

Row | Sequence | PBM binding z-score [1] | PBM binding z-score [2] | PBM binding z-score [3] | PBM binding z-score [4] | PBM binding z-score [5] | PBM binding z-score [6] | PBM binding z-score [7] | PBM binding z-score [8] | PBM binding z-score [9] | PBM binding z-score [10] | PBM binding z-score [11] | PBM binding z-score [12] | PBM binding z-score [13] | PBM binding z-score [14] | PBM binding z-score [15] | PBM binding z-score [16] | PBM binding z-score [17] | PBM binding z-score [18] | PBM binding z-score [19] | PBM binding z-score [20]
1 | CCTCGGAGGACACAAGGTCAGAGCTGTCCGCTTT | 1.95 | 2.18 | 0.422 | 1.25 | -0.693 | 2.17 | 0.424 | 1.15 | -0.626 | 0.468 | 0.831 | 0.883 | -1.16 | -1.74 | 1.72 | 2.35 | 0.133 | 2.25 | 0.096 | 3.46
2 | AGAATGAGGTTATAGGTAGATCAGGGAAGAAAGT | 2.06 | 2.1 | 0.425 | 1.89 | 0.41 | 3.67 | 4.23 | 4.73 | 3.33 | 4.47 | 2.86 | 2.76 | 1.2 | 1.03 | 1.63 | 1.52 | 1.49 | 1.93 | 1.46 | 1.72
3 | GGAACGAGGGAAAGTTGATAGCAGAGTTTGATGG | -0.31 | -0.575 | -0.354 | -0.799 | -0.711 | -0.252 | 0.626 | 0.9 | 0.276 | 0.845 | 0.0988 | -0.37 | -0.287 | -0.305 | 0.398 | -0.176 | 0.056 | -0.338 | -0.00431 | -0.247
4 | GTACCAAGGTGAATAGGTCGTTGGTGAGTAGGCG | 0.874 | 0.844 | -0.171 | 0.388 | -0.834 | 2.25 | 1.17 | 1.93 | 0.116 | 1.13 | 1.63 | 2.76 | -0.162 | -0.965 | 0.877 | 0.626 | -0.0296 | 1.9 | -0.0597 | 2.1
5 | TCGAGTAGGTTATTCGGGGCATTCAGCCAACATA | 1.16 | 1.05 | 0.0577 | 1.51 | -0.7 | 1.69 | 0.35 | 1.19 | 1.13 | 1.07 | 3.04 | 2.49 | -0.276 | -0.446 | -0.00227 | 0.948 | 0.669 | 0.746 | -0.612 | 0.781
6 | ATCTCTAGGAAAGACTCAGTTCAGTGAAGAACGC | 0.193 | 0.324 | 0.437 | 0.164 | 0.531 | -0.385 | -0.00135 | -0.209 | -0.24 | -0.119 | -0.0594 | -0.318 | 0.245 | 0.852 | 0.978 | 0.737 | 1.37 | 0.199 | 0.964 | 0.144
7 | CGTCCAAGGTCATGGTCAGTGAAAGAGACTCGAA | 6.75 | 5.27 | 0.622 | 4.03 | 0.455 | 5.74 | 5.32 | 5.75 | 2 | 4.28 | 3.19 | 3.62 | 0.127 | 0.155 | 3.09 | 3.98 | 0.701 | 4.83 | 1.11 | 5.11
8 | TGAATGAGCTTAAAGATCAGGGAACGTGGCGTCG | -0.0785 | -0.405 | -0.642 | -0.65 | -0.626 | -0.428 | 0.39 | 0.417 | -0.0177 | 0.152 | -0.909 | -0.722 | -0.0715 | -0.43 | -0.49 | -0.508 | -0.697 | -0.284 | -0.372 | -0.351
9 | CGTCCAAGGTCAGAGAGGTCAGCGAATGCCGAGT | 6.38 | 5.44 | 3.27 | 4.32 | 0.249 | 5.09 | 4 | 4.67 | 0.981 | 3.07 | 3.1 | 3.68 | -0.551 | -0.132 | 3.56 | 6.27 | 10.9 | 6.31 | 2.51 | 5.22
10 | CCAGACAGGTGAAAGGTAACTCAGTCTGGTACGC | 0.692 | 0.861 | -0.121 | 1.01 | -0.274 | 3.53 | 6.06 | 5.9 | 4.26 | 6.73 | 2.07 | 3.2 | 0.403 | -0.0766 | 1.36 | 0.838 | 0.027 | 1.99 | 0.208 | 1.4
11 | ACAGACACGTGATGAAGGTAACTCAGGCTATCAT | 0.135 | 0.0254 | -0.272 | 0.133 | -0.0548 | -0.111 | 0.787 | -0.012 | 0.0893 | -0.0553 | -0.318 | -0.0146 | 0.501 | 0.226 | 0.142 | -0.0986 | 0.0203 | 0.352 | 0.63 | -0.138
12 | ACTATTAGTTGACTAAGGGCAACCGATACGACGC | 0.232 | 0.474 | 0.168 | 0.518 | 0.478 | 0.573 | 1.06 | 0.728 | 0.0857 | 0.518 | 0.0727 | 0.783 | 0.688 | 0.819 | 0.638 | 0.652 | 0.92 | 0.766 | 0.98 | 1.53
13 | TCATATAGGTAAAAAGTGAAAGTCGGTGTGGTAA | 1.13 | 1.01 | 0.0735 | 0.858 | -0.108 | 2.62 | 3.5 | 5.44 | 5.22 | 5.77 | 4.48 | 2.54 | 1 | 0.168 | 0.986 | 0.581 | 0.658 | 0.666 | 0.947 | 0.366
14 | CCGAGTAGGTTTTGGGGCATTCAGGCAACGGTGA | 0.199 | 0.0127 | -0.127 | 0.177 | -0.134 | 0.31 | -0.0212 | 0.955 | -0.147 | 0.58 | 0.795 | 0.696 | -0.353 | -0.0504 | 0.76 | -0.31 | -0.0267 | 0.2 | 0.947 | 0.205
